Bioassay records from PubChem.
Shown is part of a subset that was picked to be rich in hits.
Cycloheximide cs = Cycloheximide Counterscreen for Small Molecule Inhibitors of Shiga Toxin; cell reporter, cycloheximide protein synthesis inhibition counterscreen; max response, %; 300,000 compounds, 12% hits; AID 2314, 2010; in the data active = max response mostly above about 13%, no sharp cut-off; inactive = mostly below about 14%; note: read at 38.3 µM for the half of the compounds with a filed dose; 0% is about no effect
Sm TGR inh = qHTS Assay for the Inhibitors of Schistosoma Mansoni Peroxiredoxins | purified TGR, DTNB reduction, TNB absorbance 405 nm | Potency, µM (titrated, usually from 114 µM), for inactives: at the top dose activity change, negative = inhibition, hits mostly inhibitors | 360,000 compounds, 3% hits; note: potency is the fitted concentration of half-maximal effect; % is set by controls: 0 for no effect and ±100 for the full control effect; nearly all actives have a fitted effect of over 60% in size
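First, TGR (20 nM dispensed) and NADPH were mixed with compound. Second, a 15 min room-temperature incubation followed. Third, further NADPH and then DTNB were added to start the reaction. Finally, TNB absorbance was monitored kinetically.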
FBPA Giardia inh = qHTS Assay for Inhibitors of Fructose-1,6-bisphosphate Aldolase from Giardia Lamblia | purified Giardia FBPA | 290,000 compounds, 0.71% hits | AID 2451, 2010 | Potency, µM (titrated, usually from 59.6 µM), inactives show at the top dose activity, negative = inhibition, hits mostly inhibitors; note: potency is the fitted concentration of half-maximal effect; % is set by controls: 0 for no effect and ±100 for the full control effect; nearly all actives have a fitted effect of over 55% in size
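Giardia FBPA (40 nM reagent) was preincubated 10 min at RT with compound (up to 57.5 uM final), then substrate plus GAPDH/TPI/NAD/arsenate coupling system with diaphorase/resazurin was added; resorufin fluorescence (525/598 nm) was read after 20 min.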
LmPK inhibitor = qHTS Assay for Inhibitors of Leishmania Mexicana Pyruvate Kinase (LmPK). AID 1721, 2009. Q27686. Potency, µM (highest dose often 57.5 µM), without a hit: at the highest dose activity change, negative = inhibition, actives largely listed as inhibitors. purified LmPK, Kinase-Glo ATP luminescence, 1 h. 290,000 compounds, 0.37% hits; note: potency is the fitted concentration of half-maximal effect; % is set by controls: 0 for no effect and ±100 for the full control effect
Target sequence (Q27686 whole entry, looked up): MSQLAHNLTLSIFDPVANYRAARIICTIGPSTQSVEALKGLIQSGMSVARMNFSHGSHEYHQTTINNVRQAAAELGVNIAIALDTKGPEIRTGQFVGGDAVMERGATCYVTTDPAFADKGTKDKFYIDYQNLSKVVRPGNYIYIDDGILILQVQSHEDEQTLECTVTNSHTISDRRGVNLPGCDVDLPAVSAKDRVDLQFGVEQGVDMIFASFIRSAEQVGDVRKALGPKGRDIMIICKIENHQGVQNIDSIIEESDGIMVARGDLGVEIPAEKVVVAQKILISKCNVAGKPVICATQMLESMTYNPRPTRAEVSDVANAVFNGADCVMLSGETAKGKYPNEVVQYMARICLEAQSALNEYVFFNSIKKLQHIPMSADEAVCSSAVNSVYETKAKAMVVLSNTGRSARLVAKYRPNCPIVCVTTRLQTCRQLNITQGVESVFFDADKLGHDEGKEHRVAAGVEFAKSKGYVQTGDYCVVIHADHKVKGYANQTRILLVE
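ATP generated from ADP (0.1 mM) and PEP (0.5 mM) by 0.1 nM LmPK over 1 h at room temperature (pH 7.2 imidazole buffer) was detected by coupled luciferase luminescence. Values were normalized to uninhibited and no-enzyme wells.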
Shiga toxin inh = A qHTS for Small Molecule Inhibitors of Shiga Toxin; 290,000 compounds, 9.2% hits; inhibition, % at 38.7 µM; Vero cells, Shiga toxin protein synthesis inhibition reporter; in the data active = inhibition mostly above about 28%, no sharp cut-off; inactive = mostly below about 43%; note: 0% is about no effect
Tb PYK inh = qHTS of Trypanosoma Brucei Inhibitors. pyruvate kinase (Trypanosoma brucei), Q57TT1. TbPYK enzyme, Kinase-Glo Plus ATP luminescence, 45 min. Potency, µM (doses to about 76.8 µM), without a hit: at the top dose activity, negative = inhibition, hits mostly inhibitors. 410,000 compounds, 0.12% hits. AID 624173, 2012; note: potency is the fitted concentration of half-maximal effect; % is set by controls: 0 for no effect and ±100 for the full control effect; nearly all actives have a fitted effect of over 50% in size
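ADP (130 uM final) triggers the TbPYK reaction after compound addition; incubation is 45 min at room temperature. Kinase-Glo Plus is then added and luminescence imaged. Normalized data are fitted to concentration-effect curves.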
The depositor's hits bear a star; ? = inconclusive; . = not tested or not shown; + = active, no number; [ ] = another dose, or the depositor's remark. Unless noted, calls come from the whole dose curve; as a rule, active = well fitted curve in the direction sought with a large enough effect; inconclusive = small, poorly fitted or top-dose-only effect, or another doubt; inactive = no such curve, though single readings can be large; an effect the other way counts as inactive or inconclusive.

SMILES | Cycloheximide cs | Sm TGR inh | FBPA Giardia inh | LmPK inhibitor | Shiga toxin inh | Tb PYK inh
Cn1cc(/C=C2\SC(=O)N(c3ccccc3)C2=O)c2ccccc21 | 19.1* | -13.7% | 1.1% | 2.7% | -3.2 | -4.6%
Cc1noc(C)c1-c1ccc2ncnc(NCc3ccc(C(F)(F)F)o3)c2c1 | 12.5 | . | -0.2% | . | 15.9 | .
CCOc1ccc(CNCc2c(C(=O)O)c(C)n(Cc3ccc(C)cc3)c2C)cc1 | . | 0.1% | . | . | . | -1.4%
CN(C)S(=O)(=O)c1cccc(NC(=O)c2cc(=O)[nH]c3ccccc23)c1 | 2.8 | -0.8% | -8.7% | 0.5% | -10.5 | 1.5%
Cc1ccc(C)c(S(=O)(=O)c2nnn3c2nc(N2CCN(C)CC2)c2sccc23)c1 | . | 1.1% | . | . | . | -0.8%
CCCCOc1ccc(NC(=O)c2cnc(C)cn2)cc1 | 13.2* | 3.9% | -0.4% | -7.9% | 53.7 | -2.0%
CN(C(=O)Nc1ccccc1)C1CCCc2ccccc21 (configuration not stated) | 19.3* | -1.5% | 2.9% | -0.4% | 71.5* | -0.1%
O=C(CCOc1ccccc1)Nc1ccnn1C1CCN(C(=O)CCC(F)(F)F)CC1 | 23.5* | -8.8% | . | 7.3% | 24.9 | 4.4%
CC(=O)Nc1ccc(NC(=O)CN(c2cccc(C(C)=O)c2)S(C)(=O)=O)cc1 | -3.5 | -8.6% | 3.9% | 4.2% | -10.1 | -1.7%
Nc1ncnc2c1nc(N1CCCCC1)n2[C@@H]1O[C@@H]2COP(=O)(O)O[C@H]2[C@H]1O | -6.9 | . | -1.0% | . | -13.0 | .
O=C(Nc1ccc2c(c1)nc1n2CCOC1)C1CCCCC1 | 28.9* | 0.8% | -5.2% | -5.5% | 80.9* | -0.9%
Cc1ccc2oc(C(=O)Nc3ccc(S(=O)(=O)Nc4nccc(C)n4)cc3)cc(=O)c2c1 | . | 0.6% | . | . | . | -1.2%
O=C(NC(=S)N1CCCc2ccccc21)c1ccc([N+](=O)[O-])cc1 | 47.4* | -32.7% | -2.1% | 0.9% | 58.5* | 0.0%
COc1ccc(NC(=O)c2cccs2)c([N+](=O)[O-])c1 | 37.5* | -29.2% | 2.6% | -5.9% | 80.3* | -5.7%
COc1cccc2cc(C(=O)N3CCc4ccccc4C3)c(=O)oc12 | 24.3* | 12.9%[11.4 µM] | -2.7% | 5.2% | 39.4 | -8.7%
Cc1ccc(C(=O)Nc2cc([N+](=O)[O-])ccc2F)s1 | 9.6 | 2.8% | -1.3% | 3.9% | + | 2.0%
CC(C)C[C@@H](CC(=O)N[C@@H](CCCN)CC(=O)N[C@@H]1CCCC[C@H]1C(=O)N[C@H](CC(=O)N[C@@H](CCC(=O)O)CC(=O)O)Cc1c[nH]c2ccccc12)NC(=O)[C@@H]1CNCC[C@H]1N | . | . | -25.0% | . | . | .
O=C(CSc1nc(=O)[nH]c2c1CCCC2)Nc1ccccc1C(F)(F)F | . | 4.0% | . | . | . | -5.3%
CCC(CC)C(=O)Nc1cccc(/C(C)=N\NC(=O)c2ccc(C)s2)c1 | 14.1* | -22.9% | 1.9% | 4.9% | 14.1 | -4.7%
Cn1cccc1C(=O)N1CCC[C@@]2(CCN(Cc3ccccc3)C2)C1 | . | . | -3.5% | . | . | -2.9%
CCc1cccc(NC(=O)C2CCN(C(=O)c3cnn(-c4ccccc4)c3-n3cccc3)CC2)c1 | . | 1.1% | . | . | . | -3.9%
COc1ccc2nc(NC(=O)CSc3nccc(C)n3)sc2c1 | 8.5 | 4.0% | 3.0% | 5.3% | 21.9 | 4.4%
COc1ccc(CNC(=O)C(C)N2CCN(c3ccc(C(C)=O)cc3)CC2)cc1 (configuration not stated) | 17.1* | -9.1% | 6.4% | -1.4% | 35.5 | -9.7%
N#Cc1ccc(-c2ccco2)nc1SCc1ccccc1 | -3.7 | ? | -0.3% | 4.6% | -16.9 | -0.9%
O=C(NCC1COc2ccccc2O1)C1CCN(S(=O)(=O)c2ccc(Cl)cc2)CC1 (configuration not stated) | . | -6.8% | . | . | . | 4.9%
O=C(Nc1nnc(-c2ccco2)o1)c1ccc(Cl)cc1 | 28.9* | -2.3% | ? | -13.5% | 41.6* | 1.6%
c1ccc(CNc2ncnc3nc[nH]c23)cc1 | 13.0 | 1.1% | -4.1% | -3.9% | 17.2 | -9.3%
